From PubChem BioAssay (EPA / NIEHS) come the findings set out here.

One may read the AC50 as the concentration at which the activity in the assay is half-maximal.

Calls of active or inactive are those of the source. The calls were made as follows: active = hit-call score of the fitted dose curve at least 0.9, where 1 is the maximum; inactive = score below 0.9.

Read-out in the experiment: Vascular cell adhesion molecule 1 (VCAM1), VCAM1 (gene 7412)
The experiment can be described thus: BSK_MyoF_VCAM1: BioMAP Diversity Plus: MyoF Assay for Vascular cell adhesion molecule 1 (VCAM1) Biomarker Activity (AID 2284231). Conditions: primary human lung fibroblasts. As to the method:
BSK_MyoF is a cell-based, multiplexed-readout assay that uses lung fibroblasts, […], with measurements taken at 24 hours after chemical dosing in a microplate: 96-well plate.BSK_MyoF_VCAM1 is an assay component measured in the BSK_MyoF assay. It measures VCAM-1 antibody related to regulation of gene expression using ELISA technology.Data from the assay component BSK_MyoF_VCAM1 was analyzed at the endpoint, BSK_MyoF_VCAM1, in the positive analysis fitting direction relative to DMSO as the negative control and baseline of activity. Using a type of binding reporter, gain or loss-of-signal activity can be used to understand protein changes. To generalize the intended target to other relatable targets, this assay endpoint is annotated to the 'cell adhesion molecules' intended target family, where the subfamily is 'Immunoglobulin CAM'.
The levels of cell surface (or secreted, indicated by the prefix "s") biomarker endpoints were measured by ELISA. Overt cytotoxicity to cells in confluent adherent cultures (all systems other than the BT system) was assessed by measuring total protein levels using sulforhodamine B (SRB) staining in parallel cultures at the time of biomarker measurements, indicated as SRB endpoints. For proliferation assays for adherent cell types, individual cell types are cultured at sub-confluence and relative cell numbers quantified by SRB staining at time points optimized for each system (48 h: 3C and CASM3C systems; 72 h: BT and HDF3CGF systems; 96 h: SAg system). SRB was performed by staining cells with 0.1% SRB after fixation with 10% TCA and reading wells at 560 nm.Viability and proliferation of PBMC (T cells) was quantified by Alamar Blue reduction for the SAg and BT systems. For PBMC viability (referred to as PBMC Cytotoxicity within the assay endpoint names), cells were plated (75,000/well in a 96-well plate) and then chemical samples added for 1 h before addition of activators, SEB and TSST-1 (20 ng/mL final concentration each). Cells were incubated for 90 h. Then, Alamar Blue (20 uL/well) (Invitrogen, Cat DAL1100) was added for 6 h, and the plates were read with a fluorescence microplate reader at 546/580 nm (excitation/emission). For PBMC proliferation, cells were plated and activated as above but incubated for only 16 h prior to addition of Alamar Blue. Plates were read after 6 h.
Consider `C=CCOc1c(Br)cc(Br)cc1Br`, for which the AC50 is 23.7 µM (active).

Consider `CCCCCCCCc1ccc(Nc2ccc(CCCCCCCC)cc2)cc1`, for which the result was inactive.

For the compound `CC(C)C(=O)C(C)C`, the result was inactive.

Consider `c1ccc2c(c1)ccc1ncccc12`, for which the result was inactive.

Turning to `CCO[Si](CCCN=C=O)(OCC)OCC`, the outcome was inactive.

Consider `CCCCC(CC)COC(=O)c1ccccc1O` (configuration not stated), for which the result was inactive.

Consider `CC(C)(c1cc(Br)c(OCCO)c(Br)c1)c1cc(Br)c(OCCO)c(Br)c1`, for which the concentration at half-maximal activity (AC50) was 7.89 µM (active).

Take `C#CC1(O)CC[C@H]2[C@@H]3CCC4=CCCC[C@@H]4[C@H]3CC[C@@]21C` (some centres not stated): the AC50 was 33.1 µM (active).

Regarding `C=CCOCC(O)CCl` (configuration not stated), the result was inactive.

As to `C/C=C\C/C=C/CCCCCCCCOC(C)=O`, the outcome was inactive.

As to `CCCCCCCCCCCCCCCC[N+](C)(C)CC`, the AC50 was 1.71 µM (active).

Take `C=CC(=O)OCC(Br)CBr` (configuration not stated): the AC50 was 20 µM (active).

Take `CCCCC/C=C\C/C=C\CCCCCCCC(=O)OC`: the result was inactive.

Regarding `CCOc1nc(F)cc2nc(S(=O)(=O)Nc3c(Cl)cccc3C(=O)OC)nn12`, the outcome was inactive.

With `O=C(Nc1ccccc1SSc1ccccc1NC(=O)c1ccccc1)c1ccccc1`, the outcome was inactive.

For the compound `O=c1c2ccccc2oc2ccccc12`, the outcome was inactive.

Turning to `c1ccc2c(c1)ccc1cc3c(ccc4ccccc43)cc12`, the result was inactive.

Take `CC1OC1C1CCC2(C)OC2C1` (configuration not stated): the outcome was inactive.

Consider `C=CC=CC=CCCCCC`, for which the outcome was inactive.

On to `COCc1c(C(C)C)nc(C(C)C)c(/C=C/[C@@H](O)C[C@@H](O)CC(=O)O)c1-c1ccc(F)cc1`, for which the AC50 is 0.0229 µM (active).

Regarding `COc1ccc2nc(N)sc2c1`, the outcome was inactive.

In the case of `S=C(NC1CCCCC1)NC1CCCCC1`, the outcome was inactive.

`CCCCNc1ccc(NCCCC)c2c1C(=O)c1ccccc1C2=O`: the result was inactive.

`N#[N+]c1ccc2c(S(=O)(=O)[O-])cccc2c1O`: the result was inactive.

`c1ccc(-c2ccccn2)nc1`: the result was inactive.

As for `O=Nc1ccc(O)cc1`, the outcome was inactive.

As for `O=C(Cl)c1cc(C(=O)Cl)cc(C(=O)Cl)c1`, the AC50 is 35.3 µM (active).
